Experimental data from the supplement of paper PMC13380429.

system: Vero E6 infected with SARS-CoV-2; experiment: morphology score (similarity to uninfected cells); higher = more like uninfected cells; conditions: 24 h

SMILES | morphology score
Cn1c2c(c3ccccc31)CCNCC2 (10 µM) | 0.0193
CC(C)N(CC[C@H](c1ccccc1)c1cc(CO)ccc1O)C(C)C [5-hydroxymethyl-tolterodine] (10 µM) | 0.191
CCOC(=O)c1ccc(C#Cc2ccc3c(c2)C(C)(C)CCS3)nc1 [tazarotene] (10 µM) | -0.0471
COCCCOc1ccnc(C[S+]([O-])c2nc3ccccc3[nH]2)c1C (stereo not given) [rabeprazole] (10 µM) | 0.00912
NCC[C@H](O)C(=O)N[C@@H]1C[C@H](N)[C@@H](O[C@H]2O[C@H](CN)[C@@H](O)[C@H](O)[C@H]2O)[C@H](O)[C@H]1O[C@H]1O[C@H](CO)[C@@H](O)[C@H](N)[C@H]1O [amikacin] (10 µM) | -0.122
COc1cc2c(cc1OC)[C@H](C)NCC2 [Isoquinoline,-6,7-dimethoxy-1-methyl-1,2,3,4-tetrahydro,] (10 µM) | 0.0205
Nc1nc2c(c(N3CCNCC3)n1)CCC1=C2[C@@H]2CCCC[C@@H]2O1 (10 µM) | 0.247
CN1C[C@H](CNC(=O)OCc2ccccc2)C[C@@H]2c3cccc4c3c(cn4C)C[C@H]21 [metergoline] (10 µM) | 0.164
COc1ccc(C2CC(c3c(O)cc(C)oc3=O)=NCCS2)c(OC)c1 (stereo not given) (10 µM) | 0.0127
CC(C)C[C@H](NC(=O)N1CCCCCC1)C(=O)N[C@H](Cc1cn(C)c2ccccc12)C(=O)N[C@H](Cc1ccccn1)C(=O)O (10 µM) | 0.257
Nc1nc(=O)c(Br)c(-c2ccccc2)[nH]1 [bropirimine] (10 µM) | 0.109
O=C(Nc1c(Cl)cncc1Cl)c1ccc(OC(F)F)c(OCC2CC2)c1 [roflumilast] (10 µM) | 0.202
Cn1cc(CCn2cnc(-c3cnn(C)c3)c2-c2ccc(C#N)cc2)cn1 (10 µM) | 0.0344
C[C@@H](O)[C@@H]1NC(=O)[C@H](CCCCN)NC(=O)[C@@H](Cc2c[nH]c3ccccc23)NC(=O)[C@H](Cc2ccccc2)NC(=O)[C@@H](NC(=O)[C@H](N)Cc2ccccc2)CSSC[C@@H](C(=O)N[C@H](CO)[C@@H](C)O)NC1=O [octreotide] (10 µM) | 0.0589
Cc1ccc(NC2=NCCN2)c(Cl)c1 [tolonidine] (10 µM) | -0.0217
CCOc1ccc2nc3cc(N)ccc3c(N)c2c1 [ethacridine-lactate-monohydrate] (10 µM) | 0.0887
O=C(O)c1cc(/N=N/c2ccc(O)c(C(=O)O)c2)ccc1O [olsalazine] (10 µM) | 0.062
C[N+]1(C)[C@@H]2C[C@@H](OC(=O)[C@H](CO)c3ccccc3)C[C@H]1[C@@H]1O[C@@H]12 [methscopolamine] (10 µM) | -0.0273
C=C[C@@]1(C)CC(=O)[C@]2(O)[C@@]3(C)[C@@H](O)CCC(C)(C)[C@@H]3[C@H](OC(=O)CCN(C)C)[C@H](OC(C)=O)[C@@]2(C)O1 [colforsin-daproate] (0.833333 µM) | 0.5
N[C@H](Cc1cc(I)c(Oc2ccc(O)c(I)c2)c(I)c1)C(=O)O [liothyronine-(isomer)] (10 µM) | 0.127

SMILES | morphology score
CC(C)(C)C(=O)Oc1ccc(S(=O)(=O)Nc2ccccc2C(=O)NCC(=O)O)cc1 [sivelestat] (10 µM) | 0.168
CN(Cc1ccc(C(C)(C)C)cc1)Cc1cccc2ccccc12 [butenafine] (10 µM) | 0.502
N[C@H]1CCN(O)C1=O (10 µM) | 0.0281
CN(C)c1ccc(C(=C2C=CC(=[N+](C)C)C=C2)c2ccc(N(C)C)cc2)cc1 [crystal-violet] (10 µM) | -0.0788
Clc1cccc(-c2nnnn2Cc2cccnc2)c1Cl (10 µM) | 0.0426
CCC(=O)O[C@]1(C(=O)COC(C)=O)CC[C@H]2[C@@H]3C[C@H](C)C4=CC(=O)C=C[C@]4(C)[C@H]3[C@@H](O)C[C@@]21C [methylprednisolone-aceponate] (10 µM) | 0.0786
CC[N+](CC)(CCCNC1=CC(=O)C(NCCC[N+](CC)(CC)Cc2ccccc2)=CC1=O)Cc1ccccc1 [benzoquinonium-dibromide] (10 µM) | -0.00889
COc1ccc(-c2nc3cc(C4=NNC(=O)CC4C)ccc3[nH]2)cc1 (stereo not given) [pimobendan] (10 µM) | 0.129
Nc1n[n+]([O-])c2ccccc2[n+]1[O-] [tirapazamine] (10 µM) | 0.0691
O=C(CCBr)N1CC[N+]2(CC1)CC[N+]1(CCN(C(=O)CCBr)CC1)CC2 [spirobromin] (10 µM) | -0.0585
Cc1c(NC(=O)c2cc3c(s2)CCCC3)cccc1-c1cn(C)c(=O)c(Nc2ccc(C3C(=O)N(C)CCN3C)cc2)n1 (stereo in doubt) (10 µM) | 0.45
CC[C@H](NC(=O)c1c(O)c(-c2ccccc2)nc2ccccc12)c1ccccc1 [talnetant] (10 µM) | -0.0287
COc1ccc(C(C)=O)c(O)c1 [paeonol] (10 µM) | 0.0505
NC(=O)NCCN1CCN(c2cccc(C(F)(F)F)c2)CC1 [fluprazine] (10 µM) | 0.0715
C=C[C@]1(C)CC[C@@H](C(=C)C)C[C@H]1C(=C)C [beta-elemene] (10 µM) | -0.205
CS(=O)(=O)Oc1ccc2c(NC(N)=O)c(C(=O)c3ccc(Cl)cc3Cl)oc2c1 [lirimilast] (10 µM) | 0.204
O[C@H]1[C@H](O)[C@@H](O)CN2CC[C@H](O)[C@H]12 [castanospermine] (10 µM) | -0.18
NC(=O)c1ccc(-c2nc(-c3ccccn3)c(-c3ccc4c(c3)OCO4)[nH]2)cc1 (10 µM) | -0.124
N[C@@H](CC(=O)N1CCn2c(nnc2C(F)(F)F)C1)Cc1cc(F)c(F)cc1F [sitagliptin] (10 µM) | 0.0472
COc1ccc(S(=O)(=O)N2CCC[C@H]2C(=O)Nc2cc(C)cc(C)c2)cc1 (10 µM) | -0.0886
